These entries were drawn from the full list.
Nrf2 block: Nrf2 pathway inhibition | A549 ARE-Fluc reporter, luciferase luminescence, 18-24 h | Potency, µM (series often up to 46 µM), usual class: inhibitors | actives 2.1% (n = 360,000); note: nearly all actives have a fitted effect of over 60% in size
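Nrf2 activity is the BugLite luminescence, read 15 min after reagent at room temperature, following CellTiter-Fluor cytotoxicity readout (30 min, 37C). Compound titrations were applied for 18-24 h to 5000 A549 ARE_Fluc cells/well in 5% FBS OPTI-MEM.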
HepG2 tox-1: kills HepG2 cells in TGF-b inhibitor counter-screen; HepG2 CAGA-GFP viability, ATP luminescence, 18 h; Potency, µM (top dose mostly 46.1 µM), actives largely listed as cytotoxic; actives 0.76% (n = 410,000)
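HepG2 CAGA-GFP cells (1000/well, DMEM with 1% FBS) received compound, then TGF-beta at 500 pg/mL final, and were incubated 18 hours at 37 degrees C. Viability was read by CellTiter-Glo luminescence. Media-only wells were set as complete cell-killing and DMSO as no toxicity.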
ATXN2 expr inh: ATXN2 expression inhibition | AID 1745845 | Potency, µM (titrated, usually from 57 µM), usual class: inhibitors | actives 0.72% (n = 360,000) | HEK-293 ATXN2-luciferase reporter, luminescence, 24 h; note: nearly all actives have a fitted effect of over 55% in size
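qHTS (up to 57 uM final) was run with 24 h compound exposure of reporter cells at 37 °C. Each well was multiplexed: SteadyGlo luminescence measured ATXN2-luciferase expression after a fluorogenic Gly-Phe-AFC viability readout (25 uM final).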
TGFb SMAD3 inh: blocks TGF-b signaling; HepG2 CAGA-GFP TGF-b/SMAD3 reporter, GFP fluorescence, 18 h; TGF-beta stimulated, 500 pg/mL final; Potency, µM (titrated, usually from 46.1 µM), most hits filed as inhibitors; actives 1.2% (n = 410,000); note: nearly all actives have a fitted effect of over 65% in size
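Cell-based qHTS in HEPG2 carrying a CAGA-GFP Smad reporter; compounds added before 500 pg/mL final TGF-beta, 18 h incubation at 37 degrees C, GFP fluorescence quantified per cell by imaging cytometry.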
A549 viability: counter-screen for Nrf2 inhibitors: cytotoxicity in A549 cells; AID 504648; Potency, µM (series often up to 46 µM), hits mostly inhibitors; actives 0.16% (n = 390,000); A549 ARE-Fluc cells, CellTiter-Fluor viability, 18-24 h
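A549 ARE_Fluc cells in 5% FBS OPTI-MEM were exposed to compounds in concentration-response for 18-24 h at 37 deg C. Viability was read by CellTiter-Fluor fluorescence (Ex 405/Em 525) after 30 min, before the luciferase read.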
ATXN viability: viability counter-screen for ATXN expression inhibitors; actives 0.49% (n = 400,000); S2 cells (HEK-293 line with an ATXN2-luciferase reporter) viability, CellTiter-Fluor protease fluorescence, 24 h; AID 651635; Potency, µM (doses to about 56.7 µM), usual class: cytotoxic; note: nearly all actives have a fitted effect of over 40% in size
TGFb confirm: TGF-b pathway inhibition, cherry-pick retest; shares compounds with TGFb SMAD3 inh; HepG2 CAGA-GFP TGF-b reporter, GFP fluorescence, 18 h; cells stimulated with TGF-beta, 500 pg/mL; Potency, µM (highest dose often 46.1 µM), actives largely listed as inhibitors; actives 63% (n = 1,600); note: nearly all actives have a fitted effect of over 65% in size
HepG2 tox-2: HepG2 cytotoxicity, TGF-b inhibitor counterscreen; actives 27% (n = 1,600); HepG2 CAGA-GFP viability, ATP luminescence, 18 h; cells stimulated with TGF-beta, 500 pg/mL; shares compounds with TGFb SMAD3 inh; Potency, µM (titrated, usually from 46.1 µM), hits mostly inhibitors; note: nearly all actives have a fitted effect of over 70% in size
TGFb CCL64 inh: orthogonal confirmation of TGF-b inhibitors in CCL64 cells; shares compounds with TGFb SMAD3 inh; Potency, µM (highest dose often 46.1 µM), hits mostly inhibitors; CCL64 CAGA-GFP reporter, TGF-b stimulated, GFP fluorescence, 18 h; actives 41% (n = 1,600); AID 720536; note: nearly all actives have a fitted effect of over 65% in size
COP TGFb inh: validation of TGF-b inhibitors in HepG2 COP promoter reporter; Potency, µM (series often up to 46.1 µM), actives largely listed as inhibitors; AID 720537; HepG2 COP-GFP TGF-b reporter, GFP fluorescence, 18 h; cells stimulated by added recombinant TGF-beta; actives 3% (n = 1,600); shares compounds with TGFb SMAD3 inh; note: nearly all actives have a fitted effect of over 70% in size
EBOV entry S4 rt: Ebola entry inhibition, ratio channel, screen 4. shares compounds with ATXN2 expr inh. Ebola pseudovirus entry assay, ratio channel. AC50, µM. actives 79% (n = 170); calls by dose curve
EBOV entry S4 bl: blocks Ebola virus entry, screen 4 blue channel readout. shares compounds with ATXN2 expr inh. Ebola virus entry assay, blue channel fluorescence ratio; Channel: blue. calls only. 170 tested, under 10 active; call rule not given here
EBOV S4 green: Ebola virus entry blockers, screen 4 green channel; shares compounds with ATXN2 expr inh; Ebola virus entry reporter assay, green fluorescence channel; Channel: green; calls only; 170 tested, under 10 active; call rule not given here
A number is an active result; - = inactive; ? = inconclusive; . = no result given; [ ] = dose if it differs, or a comment. Unless noted, calls come from the whole dose curve; as a rule, active = well fitted curve in the direction sought with a large enough effect; inconclusive = small, poorly fitted or top-dose-only effect, or another doubt; inactive = no such curve, though single readings can be large; an effect the other way counts as inactive or inconclusive.

SMILES | Nrf2 block | HepG2 tox-1 | ATXN2 expr inh | TGFb SMAD3 inh | A549 viability | ATXN viability | others
COc1ccc(OC)c([C@H](O)[C@H](C)N)c1 | . | . | . | . | . | -
COc1cc(-c2nc3ccc(Cl)cn3c2Nc2ccc3c(c2)OCCO3)ccc1O | ? | - | - | ? | - | ?
COc1cc(O)cc2c1cc([N+](=O)[O-])c1c(C(=O)O)cc3c(c12)OCO3 | - | - | - | - | - | -
CC(=O)N(C)c1cccc(-c2ccnc3c(C(=O)c4cccs4)cnn23)c1 | . | . | - | . | . | .
CC(=O)c1cn(Cc2ccc(F)cc2)c2ccccc12 | ? | - | - | ? | - | - | TGFb confirm=9.2µM;HepG2 tox-2=4.11µM;TGFb CCL64 inh=-;COP TGFb inh=-
COC(=O)c1cn(Cc2ccc(F)cc2)c2ccccc12 | . | - | . | - | . | -
CCCCCCOC(=O)c1ccccc1N | - | - | - | - | - | -
CCN(CC)CCOC(=O)c1ccc(NC(=O)CCn2c(=O)oc3ccccc32)cc1 | - | - | - | - | ? | -
COc1cccc(OC)c1-c1nn2c(-c3n[nH]c4c3CCC4)nnc2s1 | ? | - | . | ? | - | .
CC(=O)c1c(C)n(Cc2ccccc2)c2ccc(O)cc12 | - | - | . | - | - | -
COc1ccc(CNC(=O)CCS(=O)(=O)c2ccc3c(c2)oc(=O)n3C)cc1 | - | - | - | - | - | -
Cc1ccc(S(=O)(=O)N(CC(=O)NCCSc2ccc(Cl)cc2)c2ccccc2C)cc1 | ? | - | - | ? | - | ?
CCOc1ccc(NC(=O)C2C(C(=O)O)C3(Cl)C(Cl)=C(Cl)C2(Cl)C3(Cl)Cl)cc1 (stereo unspecified) | ? | - | - | - | - | -
C[C@@]12CC3CC(N)(C1)C[C@@](C)(C3)C2 | . | . | . | . | . | -
CC=CC(C)=CC(C)C(=O)CC(O)CC1CC(=O)NC(=O)C1 (stereo unspecified) | . | - | . | - | . | ?
CC(COc1ccccc1)N(CCCl)Cc1ccccc1 (stereo unspecified) | - | - | - | - | - | -
Cc1ccc(CN2CCCC(C(=O)c3sccc3C)C2)o1 (stereo unspecified) | - | - | - | - | - | -
CC(=O)C1=C(O)C2(C)c3c(O)c(C)c(O)c(C(C)=O)c3OC2CC1=O (stereo unspecified) | . | - | . | ? | . | -
O=C(OC1CCN(CCCl)CC1)C(c1ccccc1)c1ccccc1 | ? | - | - | - | - | -
Nc1nc(N)nc(NC2CC2)n1 | . | . | - | . | . | -
O=C(O)[C@H](O)[C@@H](O)C(=O)O | - | - | - | - | - | -
Cn1c(=O)c(Oc2ccc(F)cc2)c(O)c2ccccc21 | ? | - | -[11.3 µM] | - | - | -
O=C(CN1CCN(C(=O)CNC(=O)c2ccc(-c3ccccc3)cc2)CC1)Nc1ccccc1Cl | . | - | . | - | . | ?
CNC(=O)Oc1cccc2ccccc12 | - | - | - | - | - | -
NCCCC(O)(P(=O)(O)O)P(=O)(O)O | . | . | - | . | . | - | EBOV entry S4 rt=-;EBOV entry S4 bl=-;EBOV S4 green=-
SMILES | Nrf2 block | HepG2 tox-1 | ATXN2 expr inh | TGFb SMAD3 inh | A549 viability | ATXN viability | others
O=c1c2ccccc2nc(/C=C\c2ccc(F)cc2)n1-c1ccccc1F | . | - | . | - | - | .
O=C(Cn1c(=O)oc2cc(S(=O)(=O)N3CCCCC3)ccc21)NCc1ccc(Cl)cc1 | ? | - | ? | ? | - | ?
O=C(Nc1ccccc1)Oc1ccccc1 | - | - | - | - | -[1.84 µM] | -
CC(CN(C)C1CCN(C)CC1)c1ccccc1 (stereo unspecified) | - | - | - | - | - | -
O=C(c1ccc(-c2ccccc2)cc1)C1CCCN(Cc2ccn[nH]2)C1 (stereo unspecified) | - | - | . | - | - | ?
COc1cc2nc(N3CCCN(C)CC3)nc(N(C)C3CCN(C)CC3)c2cc1OC | . | - | . | ? | . | .
OC(CNCc1ccccc1)c1ccc(Cl)cc1 (stereo unspecified) | - | - | - | - | - | -
CC(CNC1CCCCC1)OC(=O)c1ccccc1 (stereo unspecified) | - | - | - | - | - | - | EBOV entry S4 rt=-;EBOV entry S4 bl=-;EBOV S4 green=-
CC1CCN(C(=O)N2c3ccccc3Sc3ccccc32)CC1 | . | - | - | ? | - | -
CCCCC(=O)Nc1c(C(=O)N2CCN(c3ccccc3F)CC2)oc2ccccc12 | ? | - | . | ? | - | .
CN(C)CC(C(=O)Cc1ccccc1)c1ccccc1 (stereo unspecified) | - | - | ? | ? | - | .
CN1Cc2cccnc2N(C)Cc2cc(Cl)ccc21 | - | - | ? | ? | - | ?
COc1ccccc1CNC(=O)C(NS(=O)(=O)c1ccc2c(c1)oc(=O)n2C)C(C)C (stereo unspecified) | - | - | - | - | - | -
O=C1NCN(c2ccccc2)C12CCNCC2 | . | - | - | - | - | -
CCc1nn2c(=O)c(C)c(N3CCNCC3)nc2s1 | - | . | . | . | - | .
CN1CCN(CCOC2c3ccccc3CSc3ccc(Cl)cc32)CC1 (stereo unspecified) | - | - | - | ? | - | ?
